# Laboratory results as given in paper PMC11006913.
# Positions count from the first letter of the chain named.
# What was measured:
# Experiment in all cases: PBM; 200 nM protein, PBS
# Conditions in all cases: dsDNA, one strand shown
# NKX2-5 [1] = target: NKX2-5 (Homo sapiens, UniProt P52952 125-210, R139K)
# HOXA7 [2] = target: HOXA7 (Homo sapiens, UniProt P31268 116-202)
# HOXB6 [3] = target: HOXB6 (Homo sapiens, UniProt P17509 132-218, K202E)
# HOXA7 [4] = target: HOXA7 (Homo sapiens, UniProt P31268 116-202, W177C)
# Chain of HOXA7 (Homo sapiens, UniProt P31268 116-202, W177C) (P31268 116-202 W177C): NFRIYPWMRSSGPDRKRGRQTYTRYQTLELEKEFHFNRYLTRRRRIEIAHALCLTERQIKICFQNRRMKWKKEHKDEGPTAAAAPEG
# NKX2-5 [5] = target: NKX2-5 (Homo sapiens, UniProt P52952 125-210)
# Chain of NKX2-5 (Homo sapiens, UniProt P52952 125-210) (P52952 125-210): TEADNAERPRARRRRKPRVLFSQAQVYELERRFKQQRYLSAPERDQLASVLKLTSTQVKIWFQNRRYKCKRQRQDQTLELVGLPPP
# HOXB6 [6] = target: HOXB6 (Homo sapiens, UniProt P17509 132-218)
# Chain of HOXB6 (Homo sapiens, UniProt P17509 132-218) (P17509 132-218): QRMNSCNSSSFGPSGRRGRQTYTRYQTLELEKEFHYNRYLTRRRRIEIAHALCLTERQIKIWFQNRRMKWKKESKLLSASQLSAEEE
# HOXA4 [7] = target: HOXA4 (Homo sapiens, UniProt Q00056 201-287, W262R)
# Chain of HOXA4 (Homo sapiens, UniProt Q00056 201-287, W262R) (Q00056 201-287 W262R): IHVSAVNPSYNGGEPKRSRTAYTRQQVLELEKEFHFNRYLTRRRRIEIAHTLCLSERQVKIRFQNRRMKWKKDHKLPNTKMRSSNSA
# HOXA4 [8] = target: HOXA4 (Homo sapiens, UniProt Q00056 201-287, R217L)
# Chain of HOXA4 (Homo sapiens, UniProt Q00056 201-287, R217L) (Q00056 201-287 R217L): as the sequence (Q00056 201-287 W262R) above, with R17L, R62W counted along it
# HOXA4 [9] = target: HOXA4 (Homo sapiens, UniProt Q00056 201-287)
# Chain of HOXA4 (Homo sapiens, UniProt Q00056 201-287) (Q00056 201-287): as the sequence (Q00056 201-287 W262R) above, with R62W counted along it
# HOXA4 [10] = target: HOXA4 (Homo sapiens, UniProt Q00056 201-287, W262F)
# Chain of HOXA4 (Homo sapiens, UniProt Q00056 201-287, W262F) (Q00056 201-287 W262F): as the sequence (Q00056 201-287 W262R) above, with R62F counted along it
# PAX4 [11] = target: T1, PAX4 (Homo sapiens, UniProt O43316 9-242, R200K)
# T1 sequence: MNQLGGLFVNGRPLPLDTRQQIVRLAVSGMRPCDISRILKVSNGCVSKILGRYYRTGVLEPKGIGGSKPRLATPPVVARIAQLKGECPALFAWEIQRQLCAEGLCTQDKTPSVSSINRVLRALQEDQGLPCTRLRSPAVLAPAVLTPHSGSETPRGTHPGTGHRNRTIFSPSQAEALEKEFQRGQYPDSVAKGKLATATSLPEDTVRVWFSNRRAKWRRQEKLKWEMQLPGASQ
# PRRX1 [12] = target: PRRX1 (Homo sapiens, UniProt P54821 80-166, F113S)
# Chain of PRRX1 (Homo sapiens, UniProt P54821 80-166, F113S) (P54821 80-166 F113S): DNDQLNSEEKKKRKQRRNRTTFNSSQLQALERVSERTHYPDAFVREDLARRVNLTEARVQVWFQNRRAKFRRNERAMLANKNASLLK
# PAX4 [13] = target: T2, PAX4 (Homo sapiens, UniProt O43316 9-242)
# T2 sequence: T1 sequence with K192R
# MSX2 [14] = target: MSX2 (Homo sapiens, UniProt P35548 130-214, R199I)
# Chain of MSX2 (Homo sapiens, UniProt P35548 130-214, R199I) (P35548 130-214 R199I): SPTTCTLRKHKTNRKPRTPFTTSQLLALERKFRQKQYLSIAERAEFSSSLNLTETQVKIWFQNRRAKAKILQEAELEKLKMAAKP
# PAX4 [15] = target: T3, PAX4 (Homo sapiens, UniProt O43316 9-242, R200Q)
# T3 sequence: T1 sequence with K192Q
# PAX4 [16] = target: T4, PAX4 (Homo sapiens, UniProt O43316 9-242, F177V)
# T4 sequence: T1 sequence with F169V, K192R
# MSX2 [17] = target: MSX2 (Homo sapiens, UniProt P35548 130-214)
# Chain of MSX2 (Homo sapiens, UniProt P35548 130-214) (P35548 130-214): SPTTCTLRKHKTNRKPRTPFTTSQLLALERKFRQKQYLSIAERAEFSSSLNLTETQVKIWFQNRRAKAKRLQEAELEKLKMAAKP
# PAX4 [18] = target: T5, PAX4 (Homo sapiens, UniProt O43316 9-242, F177Y)
# T5 sequence: T1 sequence with F169Y, K192R
# MSX2 [19] = target: MSX2 (Homo sapiens, UniProt P35548 130-214, F161Y)
# Chain of MSX2 (Homo sapiens, UniProt P35548 130-214, F161Y) (P35548 130-214 F161Y): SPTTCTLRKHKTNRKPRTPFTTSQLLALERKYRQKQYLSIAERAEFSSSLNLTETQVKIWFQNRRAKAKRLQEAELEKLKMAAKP
# PAX4 [20] = target: T6, PAX4 (Homo sapiens, UniProt O43316 9-242, R227W)
# T6 sequence: T1 sequence with K192R, R219W
# PRRX1 [21] = target: PRRX1 (Homo sapiens, UniProt P54821 80-166)
# Chain of PRRX1 (Homo sapiens, UniProt P54821 80-166) (P54821 80-166): as the sequence (P54821 80-166 F113S) above, with S34F counted along it
# HOXC9 [22] = target: HOXC9 (Homo sapiens, UniProt P31274 178-260, K195R)
# Chain of HOXC9 (Homo sapiens, UniProt P31274 178-260, K195R) (P31274 178-260 K195R): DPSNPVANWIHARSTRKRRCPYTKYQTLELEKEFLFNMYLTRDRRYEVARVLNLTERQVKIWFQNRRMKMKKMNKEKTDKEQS
# HOXA2 [23] = target: HOXA2 (Homo sapiens, UniProt O43364 129-215, R185T)
# Chain of HOXA2 (Homo sapiens, UniProt O43364 129-215, R185T) (O43364 129-215 R185T): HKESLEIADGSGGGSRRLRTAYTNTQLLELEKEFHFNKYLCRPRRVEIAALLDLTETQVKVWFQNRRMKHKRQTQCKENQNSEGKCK
# HOXC9 [24] = target: HOXC9 (Homo sapiens, UniProt P31274 178-260)
# Chain of HOXC9 (Homo sapiens, UniProt P31274 178-260) (P31274 178-260): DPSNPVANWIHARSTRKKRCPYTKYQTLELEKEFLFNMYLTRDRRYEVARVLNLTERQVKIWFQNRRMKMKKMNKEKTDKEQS
# HOXC9 [25] = target: HOXC9 (Homo sapiens, UniProt P31274 178-260, R193K)
# Chain of HOXC9 (Homo sapiens, UniProt P31274 178-260, R193K) (P31274 178-260 R193K): as the sequence (P31274 178-260) above, with R16K counted along it
# HOXA2 [26] = target: HOXA2 (Homo sapiens, UniProt O43364 129-215, R185K)
# Chain of HOXA2 (Homo sapiens, UniProt O43364 129-215, R185K) (O43364 129-215 R185K): as the sequence (O43364 129-215 R185T) above, with T57K counted along it
# VAX1 [27] = target: VAX1 (Homo sapiens, UniProt Q5SQQ9 86-172)
# Chain of VAX1 (Homo sapiens, UniProt Q5SQQ9 86-172) (Q5SQQ9 86-172): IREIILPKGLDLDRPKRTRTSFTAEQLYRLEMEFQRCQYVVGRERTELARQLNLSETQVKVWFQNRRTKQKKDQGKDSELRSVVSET
# HOXC9 [28] = target: HOXC9 (Homo sapiens, UniProt P31274 178-260, R222W)
# Chain of HOXC9 (Homo sapiens, UniProt P31274 178-260, R222W) (P31274 178-260 R222W): as the sequence (P31274 178-260) above, with R45W counted along it
# VAX1 [29] = target: VAX1 (Homo sapiens, UniProt Q5SQQ9 86-172, T142I)
# Chain of VAX1 (Homo sapiens, UniProt Q5SQQ9 86-172, T142I) (Q5SQQ9 86-172 T142I): as the sequence (Q5SQQ9 86-172) above, with T57I counted along it
# HOXA2 [30] = target: HOXA2 (Homo sapiens, UniProt O43364 129-215, Y150S)
# Chain of HOXA2 (Homo sapiens, UniProt O43364 129-215, Y150S) (O43364 129-215 Y150S): as the sequence (O43364 129-215 R185T) above, with Y22S, T57R counted along it
# NKX3-2 [31] = target: NKX3-2 (Homo sapiens, UniProt P78367 192-278, P234S)
# Chain of NKX3-2 (Homo sapiens, UniProt P78367 192-278, P234S) (P78367 192-278 P234S): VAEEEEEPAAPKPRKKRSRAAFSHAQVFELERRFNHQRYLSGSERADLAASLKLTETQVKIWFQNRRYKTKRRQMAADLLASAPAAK
# HOXA2 [32] = target: HOXA2 (Homo sapiens, UniProt O43364 129-215)
# Chain of HOXA2 (Homo sapiens, UniProt O43364 129-215) (O43364 129-215): as the sequence (O43364 129-215 R185T) above, with T57R counted along it
# VAX1 [33] = target: VAX1 (Homo sapiens, UniProt Q5SQQ9 86-172, K157R)
# Chain of VAX1 (Homo sapiens, UniProt Q5SQQ9 86-172, K157R) (Q5SQQ9 86-172 K157R): as the sequence (Q5SQQ9 86-172) above, with K72R counted along it
# NKX3-2 [34] = target: NKX3-2 (Homo sapiens, UniProt P78367 192-278)
# Chain of NKX3-2 (Homo sapiens, UniProt P78367 192-278) (P78367 192-278): as the sequence (P78367 192-278 P234S) above, with S43P counted along it
# Chain of NKX2-5 (Homo sapiens, UniProt P52952 125-210, R139K) (P52952 125-210 R139K): as the sequence (P52952 125-210) above, with R15K counted along it
# Chain of HOXA7 (Homo sapiens, UniProt P31268 116-202) (P31268 116-202): as the sequence (P31268 116-202 W177C) above, with C62W counted along it
# Chain of HOXB6 (Homo sapiens, UniProt P17509 132-218, K202E) (P17509 132-218 K202E): as the sequence (P17509 132-218) above, with K71E counted along it
sequence,measurement,setting,value
CAGAGCCG,binding signal,NKX2-5 [1],"8.74 upbm affinity estimate (log intensity, higher = more binding, comparable within an allelic series)"
same,binding signal,HOXA7 [2],"8.45 upbm affinity estimate (log intensity, higher = more binding, comparable within an allelic series)"
same,binding signal,HOXB6 [3],"8.99 upbm affinity estimate (log intensity, higher = more binding, comparable within an allelic series)"
same,binding signal,HOXA7 [4],"8.36 upbm affinity estimate (log intensity, higher = more binding, comparable within an allelic series)"
same,binding signal,NKX2-5 [5],"8.8 upbm affinity estimate (log intensity, higher = more binding, comparable within an allelic series)"
same,binding signal,HOXB6 [6],"9 upbm affinity estimate (log intensity, higher = more binding, comparable within an allelic series)"
CCGGACCG,binding signal,NKX2-5 [1],"8.49 upbm affinity estimate (log intensity, higher = more binding, comparable within an allelic series)"
same,binding signal,HOXA7 [2],"8.43 upbm affinity estimate (log intensity, higher = more binding, comparable within an allelic series)"
same,binding signal,HOXA7 [4],"8.36 upbm affinity estimate (log intensity, higher = more binding, comparable within an allelic series)"
same,binding signal,NKX2-5 [5],"8.49 upbm affinity estimate (log intensity, higher = more binding, comparable within an allelic series)"
CACCCCCG,binding signal,NKX2-5 [1],"8.95 upbm affinity estimate (log intensity, higher = more binding, comparable within an allelic series)"
same,binding signal,HOXA4 [7],"9.9 upbm affinity estimate (log intensity, higher = more binding, comparable within an allelic series)"
same,binding signal,HOXA4 [8],"9.84 upbm affinity estimate (log intensity, higher = more binding, comparable within an allelic series)"
same,binding signal,HOXA4 [9],"9.95 upbm affinity estimate (log intensity, higher = more binding, comparable within an allelic series)"
same,binding signal,HOXA4 [10],"9.77 upbm affinity estimate (log intensity, higher = more binding, comparable within an allelic series)"
same,binding signal,NKX2-5 [5],"9 upbm affinity estimate (log intensity, higher = more binding, comparable within an allelic series)"
CCGCCTCC,binding signal,NKX2-5 [1],"8.96 upbm affinity estimate (log intensity, higher = more binding, comparable within an allelic series)"
same,binding signal,PAX4 [11],"9.24 upbm affinity estimate (log intensity, higher = more binding, comparable within an allelic series)"
same,binding signal,PRRX1 [12],"9.25 upbm affinity estimate (log intensity, higher = more binding, comparable within an allelic series)"
same,binding signal,PAX4 [13],"9.34 upbm affinity estimate (log intensity, higher = more binding, comparable within an allelic series)"
same,binding signal,MSX2 [14],"9.48 upbm affinity estimate (log intensity, higher = more binding, comparable within an allelic series)"
same,binding signal,PAX4 [15],"9.3 upbm affinity estimate (log intensity, higher = more binding, comparable within an allelic series)"
same,binding signal,PAX4 [16],"9.19 upbm affinity estimate (log intensity, higher = more binding, comparable within an allelic series)"
same,binding signal,MSX2 [17],"9.45 upbm affinity estimate (log intensity, higher = more binding, comparable within an allelic series)"
same,binding signal,PAX4 [18],"9.18 upbm affinity estimate (log intensity, higher = more binding, comparable within an allelic series)"
same,binding signal,MSX2 [19],"9.54 upbm affinity estimate (log intensity, higher = more binding, comparable within an allelic series)"
same,binding signal,PAX4 [20],"9.29 upbm affinity estimate (log intensity, higher = more binding, comparable within an allelic series)"
same,binding signal,PRRX1 [21],"9.06 upbm affinity estimate (log intensity, higher = more binding, comparable within an allelic series)"
same,binding signal,NKX2-5 [5],"9 upbm affinity estimate (log intensity, higher = more binding, comparable within an allelic series)"
AGCCCGGG,binding signal,NKX2-5 [1],"8.84 upbm affinity estimate (log intensity, higher = more binding, comparable within an allelic series)"
same,binding signal,HOXC9 [22],"9.48 upbm affinity estimate (log intensity, higher = more binding, comparable within an allelic series)"
same,binding signal,PAX4 [11],"9.12 upbm affinity estimate (log intensity, higher = more binding, comparable within an allelic series)"
same,binding signal,PAX4 [13],"8.95 upbm affinity estimate (log intensity, higher = more binding, comparable within an allelic series)"
same,binding signal,HOXA2 [23],"7.03 upbm affinity estimate (log intensity, higher = more binding, comparable within an allelic series)"
same,binding signal,HOXC9 [24],"9.82 upbm affinity estimate (log intensity, higher = more binding, comparable within an allelic series)"
same,binding signal,MSX2 [14],"9.38 upbm affinity estimate (log intensity, higher = more binding, comparable within an allelic series)"
same,binding signal,PAX4 [15],"9.17 upbm affinity estimate (log intensity, higher = more binding, comparable within an allelic series)"
same,binding signal,HOXC9 [25],"9.63 upbm affinity estimate (log intensity, higher = more binding, comparable within an allelic series)"
same,binding signal,HOXA2 [26],"10.2 upbm affinity estimate (log intensity, higher = more binding, comparable within an allelic series)"
same,binding signal,PAX4 [16],"9.12 upbm affinity estimate (log intensity, higher = more binding, comparable within an allelic series)"
same,binding signal,MSX2 [17],"9.25 upbm affinity estimate (log intensity, higher = more binding, comparable within an allelic series)"
same,binding signal,PAX4 [18],"9.07 upbm affinity estimate (log intensity, higher = more binding, comparable within an allelic series)"
same,binding signal,VAX1 [27],"6.75 upbm affinity estimate (log intensity, higher = more binding, comparable within an allelic series)"
same,binding signal,HOXC9 [28],"9.71 upbm affinity estimate (log intensity, higher = more binding, comparable within an allelic series)"
same,binding signal,MSX2 [19],"9.37 upbm affinity estimate (log intensity, higher = more binding, comparable within an allelic series)"
same,binding signal,VAX1 [29],"6.9 upbm affinity estimate (log intensity, higher = more binding, comparable within an allelic series)"
same,binding signal,PAX4 [20],"9.13 upbm affinity estimate (log intensity, higher = more binding, comparable within an allelic series)"
same,binding signal,HOXA2 [30],"10.4 upbm affinity estimate (log intensity, higher = more binding, comparable within an allelic series)"
same,binding signal,NKX3-2 [31],"10.4 upbm affinity estimate (log intensity, higher = more binding, comparable within an allelic series)"
same,binding signal,HOXA2 [32],"7.06 upbm affinity estimate (log intensity, higher = more binding, comparable within an allelic series)"
same,binding signal,VAX1 [33],"6.72 upbm affinity estimate (log intensity, higher = more binding, comparable within an allelic series)"
same,binding signal,NKX2-5 [5],"8.8 upbm affinity estimate (log intensity, higher = more binding, comparable within an allelic series)"
same,binding signal,NKX3-2 [34],"10.3 upbm affinity estimate (log intensity, higher = more binding, comparable within an allelic series)"
